From the supplement of paper PMC6555819

Tests used:
Assay in all cases: PBM binding z-score (relative to random genomic background probes); higher = stronger binding; sequences stand for … in GC…GCGATTGACAGCGTAGAATGAAGG
[1] = tested on: RARb homodimer (NR concentration 270 nM)
How it was run: (§1)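 The probes on custom Agilent 4×180K protein-binding microarrays were double-stranded, with 34-nt variable regions bearing direct-repeat seeds, single-nucleotide variants, half-site ablations and random human genomic background sequences. Incubation lasted 1 h with ligand-free nuclear receptor dimers in PBS pH 7.4, 2% milk, 0.02% Triton X-100, 1 mM DTT, 0.2 mg/mL BSA and 0.4 mg/ml salmon testes DNA. Antibodies against each partner (one per run) detected bound dimers, and fluorescence scans were regression-normalized. Binding z-scores take the random background probes as reference.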

[2] = tested on: RARg:RXRa (NR concentration 270 nM, RXRa partner concentration 90 nM)
How it was run: as §1

[3] = tested on: RARg homodimer (NR concentration 270 nM)
How it was run: as §1

[4] = tested on: RXRa DBDmut IVT, anti-RXR (DBD mutation: RXRa K156A/R161A, NR concentration 90 nM)
How it was run: as §1

[5] = tested on: RXRa homodimer (NR concentration 180 nM)
How it was run: as §1

[6] = tested on: THRa:RXRa (NR concentration 90 nM, RXRa partner concentration 90 nM)
How it was run: as §1

[7] = tested on: THRa homodimer (NR concentration 90 nM)
How it was run: as §1

[8] = tested on: VDR:RXRa (NR concentration 270 nM, RXRa partner concentration 90 nM)
How it was run: as §1

[9] = tested on: VDR homodimer (NR concentration 270 nM)
How it was run: as §1

| Sequence | PBM binding z-score [1] | PBM binding z-score [2] | PBM binding z-score [3] | PBM binding z-score [4] | PBM binding z-score [5] | PBM binding z-score [6] | PBM binding z-score [7] | PBM binding z-score [8] | PBM binding z-score [9] |
| --- | --- | --- | --- | --- | --- | --- | --- | --- | --- |
| ACTATTAGTTCAGACGAGGGCAACCGATAGGTTG | 2.05 | 1.74 | 1.88 | 2.26 | 0.943 | 4.09 | 0.384 | 2.84 | 2.44 |
| GGAACGAGGGCAAAGTTGTTAGCATCTGTCGACG | 1.15 | 1.47 | 1.48 | 2.61 | 1.11 | 1.12 | -0.449 | 1.09 | 1.32 |
| CTTCGGAGGACAGAAGGTCAGAGCTGTCCGCTTT | 3.32 | 3.58 | 3.53 | -0.00556 | 2.14 | 2.31 | -0.137 | 0.953 | -0.0466 |
| CCTCCTAGGTCAATGGTCAGCTAAAGCAGCTCGC | 3.17 | 3.66 | 4.2 | 1.03 | 2.16 | 2.61 | 1.17 | 1.29 | 0.912 |
| AGTCAAAGTTCAGGACGAGGTAACTTAAAGCACG | 3.3 | 4.79 | 5.03 | 3.03 | 3.16 | 3.94 | 1.7 | 3.1 | 2.28 |
| CAAACTAGGTCAAAGATCAAAGTCGAGCCAACCA | 2.5 | 4.93 | 4.62 | 1.97 | 5.28 | 2.9 | 0.494 | 2.52 | 0.479 |
| ATATGTAGGTTACATCCGGGTCATTCATGCTATG | 2.82 | 3.6 | 2.21 | 1.42 | 2.93 | 3.61 | 2.46 | 4.1 | 3.43 |
| ATCGATAGGTCGAAGGTGAGTATACCCACCCGAA | 0.922 | 2.06 | 1.56 | -0.262 | 2.36 | 0.837 | -0.266 | 0.776 | -0.3 |
| TCTCGTAGATCAGCAGGTTAAGAAAGCTGGCCAA | -0.209 | -0.0899 | -0.67 | 0.451 | 0.405 | 0.0434 | -0.546 | 0.21 | -0.597 |
| AATACAGGGTCACTAGGCCAGAGAAGGTACGAAT | 3.45 | 5.18 | 4.96 | 2.58 | 5.52 | 3.52 | 1.18 | 4.08 | 2.31 |
| TCGAGTAGGTTAGTCGGGGCATTCACCCAACATA | 0.552 | 0.0959 | -0.000869 | 0.343 | 0.097 | 1.31 | 0.381 | 2.41 | 0.754 |
| GCTCGGAGGACAAGGCCAGAGCTTTGTCCGTAGA | 0.141 | -0.322 | -0.004 | -1.09 | -1.17 | 0.254 | -0.595 | -1.03 | -0.801 |
| CGTCAAAGTTCAAGATAACGTAACAGAAAGCAGC | 3.44 | 5.28 | 6.09 | 4.52 | 4.34 | 1.72 | -0.18 | 3.2 | 3.57 |
| GTAACGAGGGCATTCGAGTTGATAGCATGGCGAT | 0.944 | 1.34 | 1.45 | 2.91 | 0.914 | 3.18 | -0.244 | 3.62 | 3.97 |
| AGAACGAGGGCACCCTGAGTTGATAGCAGAGTAG | 0.823 | 1.54 | 1.76 | 1.42 | 1.14 | 1.59 | -0.12 | 1.47 | 1.36 |
| TCTAGAAGGCCAGAGGGTCACTCAAGAGGTACGG | 3.16 | 3.17 | 2.72 | 0.844 | 3.03 | 1.75 | -0.0793 | 2.05 | 0.435 |
| TCATATAGGTAATACAGGAGAAAGTCGGCATCTA | -0.136 | 0.519 | 0.598 | 1.48 | 0.686 | 0.0311 | 0.0486 | 0.996 | 0.233 |
| CATACAGGGTCAGCTACGCCAGAGTAGGGACGGC | 2.9 | 4.44 | 4.43 | 1.69 | 4.11 | 2.73 | 0.834 | 2.74 | 1.09 |
| TCTGCTAGGTCAGTTGGACAGCTAACGAGCTGCC | 1.99 | 2.24 | 3.47 | 0.472 | 0.621 | 1.12 | -0.399 | -0.155 | -0.808 |
| TCATATAGGTAAAAGGTGATAGTCGGTGTGGTAA | 1.15 | 0.851 | 0.577 | 1.76 | 1.86 | 0.901 | 0.434 | 1.13 | 0.283 |
| GCTAGCAGGCCATTTGGTTCACTCAATGACGGGC | -0.301 | -0.115 | -0.168 | 0.552 | -0.107 | -0.195 | -0.949 | 1.28 | 1.2 |
| ACTATTAGTTGAGACTAGGGCAACCGATAGGTTG | 0.465 | 0.376 | 0.586 | -0.0472 | 0.0824 | 1.25 | -0.533 | -0.386 | -0.353 |
| TCTATTAGTTGATTAGGGGAACCGAAACAGCGGA | 0.155 | 0.431 | 0.32 | 1.67 | 0.729 | 0.257 | 0.319 | 0.739 | 0.458 |
| TCATATAGGTAAACAGGTGAAGGTCCGTAAGTTA | 0.91 | 0.737 | 0.389 | 1.36 | 0.85 | 0.707 | 0.377 | 0.989 | 0.32 |
| ACTATTCGTTGAGACGAGGGCAACCGATAGGTTG | 1.26 | 0.489 | 0.81 | 0.393 | 0.523 | 1.33 | 0.648 | 0.454 | 0.643 |
| TAGCCTTGGTCAGATCGGGCCAGTATACGCTATA | -0.204 | -0.284 | 0.118 | -1.12 | -0.507 | 1.29 | -0.783 | -0.557 | -0.709 |
